# Laboratory results from ChEMBL document CHEMBL4513216, “Probing the Open Global Health Chemical Diversity Library for Multistage-Active Starting Points for Next-Generation Antimalarials” (ACS Infect Dis, 2020).
# About 2,700 (4%) of roughly 68,000 compounds showed an effect of 50% or more. For the sample, strong results were picked, then their nearest neighbours and some compounds at random.
# Tested on: Plasmodium berghei
# Experiment: Screen against P. berghei liver stage (PbLuc), transformed with Luciferase, at 2uM
# Assay type: functional, HepG2
# Details: tested at 2 uM
row,SMILES,INHIBITION [%]
1,CC(C)c1cnc(CN(C)C2CCN(CCCc3cnn(C)c3)C2)o1 (configuration not stated),59.23
2,CC(C)c1noc(C(C)N2CCN(Cc3cccs3)CC2)n1 (configuration not stated),41.76
3,CCOCC1CN(c2ccc(C)nn2)Cc2cnn(CC)c21 (configuration not stated),-3.65
4,O=C(c1cccc(NCCO)c1)N1CCOCC1,10.74
5,Cc1cc(C2CCCN(C(=O)COc3cc(C)on3)C2)n[nH]1 (configuration not stated),60.64
6,COCc1cccc(NC(=O)NCCCN(C)S(C)(=O)=O)c1,30.98
7,COc1cnc(N2C[C@H](CO)C[C@H](CN3CCOCC3)C2)nc1,-3.87
8,CCC[C@@H]1CN(c2ncnc3sccc23)C[C@H]1NS(C)(=O)=O,46.58
9,O=C(c1ccccc1)N1CCCC2(CCN2Cc2cccc(F)c2)C1 (configuration not stated),29.03
10,CCCc1cc(CN(C)C2CCSCC2)n[nH]1,36.28
11,COc1ccc(C(=O)NS(=O)(=O)c2cncc(Br)c2)cc1,53.12
12,Oc1cc(CNCCN2CCCCC2)nc2c(F)cccc12,-6.77
13,CC(C)CN(CC(O)c1ccc(F)cc1)C(=O)c1cnsn1 (configuration not stated),-36.72
14,O=C(CN1CC(n2cccn2)C1)NCCc1c[nH]c2ccccc12,25.74
15,O=C(c1cnc(-c2cccs2)s1)N1CCCC(n2cccn2)C1 (configuration not stated),42.18
16,O=C(NCCc1ccccc1Cl)NCC1(O)CCSC1 (configuration not stated),-41.73
17,COc1ccc(C)c2c1N(C(=O)c1cnc(C)s1)CCC2,18.01
18,CCc1cn[nH]c1C1CCCN(C(=O)c2cc(C(C)C)on2)C1 (configuration not stated),22.34
19,COC(=O)CCC(=O)Nc1ccc(Br)c(C)n1,11.88
20,Cc1nc(-c2ccc(S(=O)(=O)N3CCC4(CC3)OCCO4)cc2)co1,13.93
21,CC(CCNC(=O)NCCc1ccncc1)c1ccccc1 (configuration not stated),54.29
22,O=C([C@@H]1CCO[C@@H]2CCN(CC3CC3)C[C@H]21)N1CCCCO1,57.07
23,CC(C)(C)c1n[nH]cc1CNC1CCC(C(F)(F)F)CC1 (configuration not stated),64.92
24,Cc1ccc(S(=O)(=O)NC(=O)CCc2ccccc2)cc1N(C)C,0.01
25,CC(=O)N1CCN([C@@H]2CCC[C@@H](NC(=O)c3cccnc3)[C@H]2O)CC1,20.44
26,CC1CCN(C(=O)CSCCN2CCOCC2)CC1,8.64

row,SMILES,INHIBITION [%]
1,Cc1nc(CN2CCC(N3CCN(C)C3=O)CC2)no1,40.17
2,CC/N=c1\nc(NCC)nc2n1C(O)(Nc1cc(Cl)ccc1Cl)CS2 (configuration not stated),28.5
3,COc1ccc(-c2cc3cccn(CC(=O)N4CCOCC4)c-3n2)cc1,-16.87
4,CCCN1CCN(C(=O)c2cccc(C)n2)[C@H]2CS(=O)(=O)C[C@H]21,6.84
5,O=C(CC1COCCN1)N1CCC2(CCc3ccccc32)CC1 (configuration not stated),50.32
6,CC(C)c1ncc(CN2CCCC(CO)C2)cn1 (configuration not stated),1.42
7,O=C(NC1CC1)[C@H]1C[C@H]2OCC[C@H]2N(CC2CC2)C1,28.49
8,CN(C)c1nccc(C2CCCN(C(=O)CO)C2)n1 (configuration not stated),1.13
9,COc1nc2c(cc1C(=O)NCCCc1nnc(N)s1)CCC2,38.32
10,O=C(O)Cn1ccc(=O)c2cc(F)ccc21,3.88
11,Cc1ccc(OC(C)CNC(=O)c2c[nH]nn2)cc1 (configuration not stated),-9.5
12,OC1(CN2CCc3nnc(Cc4cccnc4)n3CC2)CCCNC1 (configuration not stated),34.71
13,COc1ncc(CN(C)C(C)c2cccnc2)cn1 (configuration not stated),40.8
14,c1cnc(-c2noc(C3CN(Cc4ccc5c(c4)CCO5)C3)n2)nc1,-17.26
15,COCCN1CCC(CNC(=O)C2(c3cccc(Cl)c3)CC2)C1 (configuration not stated),56.02
16,CCOCc1cnc2n1CCN(C(=O)Cc1cccs1)C2C (configuration not stated),-24.63
17,O=C(c1cn2ccsc2n1)N1CCN(CC2CC2)[C@@H]2CS(=O)(=O)C[C@@H]21,-18.12
18,COC(=O)C1CN(CC(=O)Nc2cccc(OC)c2)c2ccccc21 (configuration not stated),43.88
19,CSc1ccc(CN2C[C@@H]3CC[C@@](O)(c4ccc(C)cn4)[C@@H]3C2)cc1,61.3
20,Cc1cc(C(=O)N2CCN(c3ccncc3Cl)CC2)n(C)n1,64.35
21,O=C(NCC1CC1)C1CN(C(=O)c2cccc(Cl)c2)CC12CCOCC2 (configuration not stated),71.99
22,Cc1cc(-c2cc(S(=O)(=O)N3C[C@H](C4CC4)[C@@H](N)C3)c(C)s2)on1,14.95
23,COc1ccc(CN2CC[C@@H]3[C@H]2CCC(=O)N3c2cnn(C)c2)cc1,-41.29
24,O=C(NCC1CC1)C1CN(C(=O)c2ccco2)CC12CCOCC2 (configuration not stated),14.39
25,CCn1ccnc1CNCC1CCCN1c1cccnn1 (configuration not stated),39.92
26,CC(C)c1cccc(CSc2nnc(CN3CCCC3=O)o2)n1,-12.97

row,SMILES,INHIBITION [%]
1,CCOc1nnc(CN2CCCC(c3nc4ccccc4[nH]3)C2)s1 (configuration not stated),53.63
2,CCC[C@@H](NC(N)=O)C(=O)N1Cc2ccccc2-c2ccccc2C1,-9.87
3,Cc1ccc(-c2cc(C)nc(C3CCCN3S(C)(=O)=O)n2)cc1 (configuration not stated),16.87
4,COc1ncnc2c1CCN(c1cc(C(F)(F)F)ncn1)CC2,52.08
5,CCN(CCNC(=O)C1CCCN(C(C)=O)C1)c1ccccc1C (configuration not stated),56.33
6,C1CCC(CO[C@@H]2CC[C@H]3[C@H]2OCCN3CC2CCOCC2)C1,42.01
7,O=C(NCCN1CCOCC1)C1=NOC2(CCN(Cc3nccs3)C2)C1 (configuration not stated),50.9
8,CNc1ccc(Cl)cc1C(=O)N1CCC(Cn2cc(CN)nn2)CC1,3.72
9,CCc1nc(C2CCCN(C(=O)NC(C)C)C2)no1 (configuration not stated),9.82
10,CNC(=O)CS(=O)(=O)C1CCN(S(=O)(=O)c2ccccc2Cl)CC1,68.69
11,CCCn1ncc(C2CC(=O)NCc3nc4sc(C)cn4c32)c1C (configuration not stated),55.36
12,O=C(NCCC1=CCCCC1)c1ccc(-n2cccc2)nc1,46.17
13,Cc1nc(CN2C[C@@H]3CCCO[C@@H]3[C@H](N(C)C(C)C)C2)cs1,-20.01
14,CC(NCC1CCN(CCO)CC1)c1cccc(Cl)c1 (configuration not stated),34.46
15,CS(=O)(=O)NCC(=O)N[C@H]1CN(CC2CC2)C[C@@H]1c1ccccc1,48.93
16,Cn1cc(CN2CCc3nc(-c4ccccn4)nc(O)c3C2)cn1,-21.74
17,CC(c1ccncc1)N(C)S(C)(=O)=O (configuration not stated),-22.2
18,COc1cc(C(=O)N(Cc2cnn(C)c2)C(C)C)ccc1OC(C)C,-31.57
19,Fc1cccc(N2CCc3ncnc(N4CCOCC4)c3CC2)c1,-7.49
20,Cc1nc(-c2cc(Cl)cc3c2OC(CN)C3)c[nH]1 (configuration not stated),26.74
21,Cn1cc(C2CCCN2C(=O)Cc2n[nH]c3ccccc23)cn1 (configuration not stated),63.95
22,CC(C)OCCCNC(=O)c1c(-n2cnnn2)sc2c1CCCC2,49.57
23,CC1(C)CC1(C(=O)N1CC(c2cccnc2)C1)c1ccccc1F (configuration not stated),14.82
24,COc1ccc(-c2nc3c([nH]2)CCCNC3=O)cc1OC,75.76
25,CS(=O)(=O)Cc1nc(CNc2c(F)cc(F)cc2F)cs1,1.42
26,COc1cc2c(cc1-c1nc3c(cnn3C(C)C3CC3)[nH]1)OCO2 (configuration not stated),67.28

row,SMILES,INHIBITION [%]
1,Cc1ccc(CS(=O)(=O)Cc2nc(N)nc(N(C)C)n2)cc1,-44.8
2,Fc1cccc(CN2CCC(c3n[nH]c4ncccc34)CC2)c1F,12.36
3,Cc1nn(C)c2nc(NC(C)c3nnn[nH]3)sc12 (configuration not stated),-16.31
4,Nc1nc(O)cc(N2CCC(c3cc(Cc4ccccc4)n[nH]3)CC2)n1,5.41
5,CN(Cc1ccccn1)C(=O)C(c1ccccc1)N1CCSCC1 (configuration not stated),19.48
6,N#CC1(NC(=O)COC(=O)Cc2cc(Cl)c3c(c2)OCCO3)CCCC1,17.14
7,O=c1[nH]c2nc(NCC3CCCO3)ncc2c(=O)n1-c1ccc(F)cc1 (configuration not stated),24.34
8,Cc1ccc(NC(=O)NCCCn2nc3ccccn3c2=O)cc1,-17.83
9,O=C(NCC1Cn2nnc(-c3ccoc3)c2CO1)c1ccc[nH]1 (configuration not stated),12.21
10,Cc1nc(N2CCCC2)nc2c1CCN(Cc1nccn1C)CC2,9.98
11,CCc1nnc(CN(CC)C(=O)C2CC(=O)N(CC)C2)o1 (configuration not stated),6.84
12,O=C(c1cc(C2CC2)no1)N1C[C@@H]2CC[C@H]1CN(Cc1ccccn1)C2,-62.92
13,O=C(C(CNCc1cccnc1)c1ccccc1)N1CCOCC1 (configuration not stated),17.33
14,O=C(NCCNc1ncccn1)c1ccc(Br)cc1,-68.24
15,CCN1CCN(C2CCN(Cc3cc(C)on3)CC2)C1=O,-14.11
16,c1cc(-c2cnc(C3CCNCC3)cn2)n[nH]1,66.18
17,CC(C)NC(=O)C1CCc2nnc(C(C)(C)C)n21 (configuration not stated),12.84
18,Cc1nc(N2CCN(C)CC2)ncc1C(=O)N1CC[C@](C)(O)[C@H](C)C1,-5.13
19,Cc1cc(CCC(=O)N2CCOCC2)ccc1Br,33.64
20,CCc1nc(N2CCCN(c3ncccn3)CC2)c2cnn(C)c2n1,29.53
21,CCc1ncnc2c1CCN(S(=O)(=O)CC)CC2,1.81
22,Cc1c(F)cccc1CN1CCn2nc(CNC(=O)N(C)C)cc2C1,21.08
23,CC1CCCCN1C(=O)c1nc2c(n1C(C)C)CCN(C)C2 (configuration not stated),-19.99
24,CCn1nc(C)c(CNC(=O)c2nnc3ccc(OC)cc3n2)c1C,33.58
